Source: ChEMBL document CHEMBL4296182, “CO-ADD screening of NIH NCI Diversity Set V”
For part of these data: Potency and affinity values are given separately.

Columns and labels:
Staphylococcus aureus = assay: Antibacterial activity against Staphylococcus aureus MRSA ATCC 43300 (CO-ADD:GP_020); MIC in CAMBH media using NBS plates, by Resazurin F(560/590); format: functional; details: Concentration 20 uM, ASSAY_TEST Inhibition of Bacterial Growth, detection method Resazurin, Fluorescence (ex560/em590), MEDIA CAMHB, plate type 384well, CORNING #3640, time 18 hr
Acinetobacter baumannii = assay: Antibacterial activity against Acinetobacter baumannii ATCC 19606 (CO-ADD:GN_034); MIC in CAMBH media using NBS plates, by Resazurin F(560/590); format: functional; details: Concentration 20 uM, ASSAY_TEST Inhibition of Bacterial Growth, detection method Resazurin, Fluorescence (ex560/em590), MEDIA CAMHB, plate type 384well, CORNING #3640, time 18 hr
Escherichia coli = assay: Antibacterial activity against Escherichia coli ATCC 25922 (CO-ADD:GN_001); MIC in CAMBH media using NBS plates, by Resazurin F(560/590); format: functional; details: Concentration 20 uM, ASSAY_TEST Inhibition of Bacterial Growth, detection method Resazurin, Fluorescence (ex560/em590), MEDIA CAMHB, plate type 384well, CORNING #3640, time 18 hr
Klebsiella pneumoniae = details: Concentration 20 uM; ASSAY_TEST Inhibition of Bacterial Growth; detection method Absorption (OD600); MEDIA CAMHB; plate type 384well; NBS; CORNING #3640; time 18 hr
Candida albicans = details: 20 µM
Cryptococcus neoformans = details: Concentration 20 uM; ASSAY_TEST Inhibition of Fungal Growth; detection method Resazurin; Absorption (OD600-OD570); plate type 384well; NBS; CORNING #3640

Row | Structure (SMILES) | Inhibition (Staphylococcus aureus) [%] | Inhibition (Acinetobacter baumannii) [%] | Inhibition (Escherichia coli) [%] | Inhibition (Klebsiella pneumoniae) [%] | Inhibition (Candida albicans) [%] | Inhibition (Cryptococcus neoformans) [%]
1 | Cn1c(=O)c2c(nc(OCCc3ccccc3)n2C)n(C)c1=O | 6.63 | -9.02 | 8.83 | 12.12 | 3.96 | -6.56
2 | Cc1nc2ccnn2c(O)c1CCc1ccccc1 | 8.7 | -8.36 | 1.1 | 10.44 | 5.45 | -6.6
3 | COc1c(C=O)c2c(c(OC)c1OC)-c1ccc(OC)c(=O)cc1[C@@H](NC(C)=O)CC2 | -5.44 | -11.93 | 15.89 | 9.96 | 0.57 | -7.77
4 | Nc1cc(N)nc(CS)n1 | 9.52 | -5.46 | 6.53 | 20.9 | -2.73 | -6.05
5 | c1ccc(-c2ccc3c(c2)NC(C2Nc4cc(-c5ccccc5)ccc4O2)O3)cc1 (stereo unspecified) | 3.85 | 1.02 | 2.77 | 24.34 | -1.54 | -14.91
6 | O=C(/C=C/C(=O)N1CCc2ccccc2C1)N1CCc2ccccc2C1 | 0.65 | -9.4 | -3.52 | 3.56 | 7.97 | -10.59
7 | NS(=O)(=O)c1ccc(Nc2ccccc2)c([N+](=O)[O-])c1 | 4.64 | 12.63 | -4.87 | 9.32 | 7.16 | -1
8 | CNc1ncnc2c1cnn2C1CCCCO1 (stereo unspecified) | 3.48 | -13.53 | 9.64 | 6.75 | -2.26 | -11.76
9 | O=C1C(CO)C(CO)C(CO)C1CO (stereo unspecified) | 12.78 | -16.04 | 12.18 | 2.22 | -0.61 | -11.22
10 | Cc1ccc([N+](=O)[O-])cc1NC(=O)Nc1cccc(F)c1 | 33.45 | -10.69 | 8.59 | 12.62 | 18.3 | -9.48
11 | Cc1ccccc1N=C(S)Nc1ccccn1 | -11.3 | 17.16 | -8.87 | 16.17 | 15.5 | 4.14
12 | O=C(c1cccnc1)c1cc(-c2ccccn2)c(=O)n2ccccc12 | 15.83 | 5.57 | 12.26 | 7.21 | 0.65 | -7.13
13 | N=C(N)NS(=O)(=O)c1ccc(/N=C2/C(=O)Nc3ccccc32)cc1 | 10.79 | 2.06 | 11.61 | 5.69 | -0.17 | -10.75
14 | O=C1c2ccccc2C(=O)c2c(Nc3ccc(CCO)cc3)ccc(O)c21 | 19.9 | 1.68 | 9.39 | 4.66 | -0.52 | -4.75
15 | CCC(CC)c1ncc[nH]1 | -6.72 | -6.57 | 9.75 | 17.39 | -1.38 | -3.12
16 | CN(C)Cc1cc(C(F)(F)F)ccc1C(O)(c1ccccc1)c1ccccc1 | 9.65 | 13.38 | 9.52 | 10.99 | -1.43 | -9.44
17 | Nc1ccc2c(c1)Cc1cc(Cl)c(Cl)cc1-2 | 12.19 | -1.44 | 15.96 | 4.46 | 8.7 | -5.33
18 | CN1C(=O)CC2(C)C1=CCc1scnc12 (stereo unspecified) | 8.85 | 8.37 | 0.52 | 4.25 | 2.6 | -1.43
19 | Nc1ccc(C(=O)Nc2ccc(NC(=O)c3ccco3)c(O)c2)cc1 | 1 | 0.24 | 0.6 | 17.4 | 3.85 | -8.99
20 | S=c1c2nc[nH]c2ncn1CCSC1=NC=NC2=NC=NC21 (stereo unspecified) | 4.54 | -14.19 | 7.44 | 7.27 | 5.38 | -9.8
21 | O=Cc1c[nH]c2ncccc12 | 3.78 | -8.67 | 4.47 | 13.98 | 4.83 | -7.37
22 | CC(C)(C)N1CC(OC(N)=O)C1 | 21.14 | -14.09 | 8.01 | 8.74 | 1.7 | -9.34
23 | O=C1C2CC3N1CCC31c3ccccc3-n3c1c2ccc3=O (stereo unspecified) | 27.56 | -3.15 | 6.22 | 13.77 | 5.53 | -4.11
24 | N#Cc1ccc(NC2c3ccccc3CC2O)cc1 (stereo unspecified) | -13.68 | -7.5 | -15.24 | 3.05 | 0.94 | 8.31
25 | Nc1ccc(C(=O)Oc2ccc([N+](=O)[O-])cc2)cc1 | 12.07 | 4.99 | 4.45 | 11.91 | 3.13 | -14.05
26 | O=C1CCCc2cc3c(cc21)CC1(C3)Cc2cc3c(cc2C1)C(=O)CCC3 | 15.97 | -9.78 | 9.88 | 10.84 | 3.32 | -3.34

Row | Structure (SMILES) | Inhibition (Staphylococcus aureus) [%] | Inhibition (Acinetobacter baumannii) [%] | Inhibition (Escherichia coli) [%] | Inhibition (Klebsiella pneumoniae) [%] | Inhibition (Candida albicans) [%] | Inhibition (Cryptococcus neoformans) [%]
27 | CC(=O)c1cc2c(cc1C)CCCC2(C)C | 18.6 | -15.87 | 11.58 | 0.53 | -0.44 | -7.49
28 | Cc1ccc(-c2cc(C(=O)O)c3ccccc3n2)c(C)c1 | 11.92 | 8.6 | -3.13 | 18.95 | 8.35 | -6
29 | COc1cc(C(=O)OC(C)CN2CCOCC2)cc(OC)c1OC (stereo unspecified) | 13.82 | 10.27 | 6.24 | 16.73 | -2.91 | -0.56
30 | Nc1ccc(C(=O)Nc2ccc(Nc3ccncc3)cc2)cc1 | -3.72 | 6.97 | -13.54 | 10.04 | 2.67 | -0.31
31 | COc1ccc(/N=C\c2c(O)ccc3c2oc2cc(Cl)c(O)c(Cl)c23)cc1 | -3.23 | 0.5 | -4.89 | 17.64 | 2.89 | -10.03
32 | CCNC(=O)Oc1cccnc1O | 2.22 | -10.2 | 11.39 | 5.97 | 1.04 | -16.02
33 | Cn1c(=O)c2c(nc(N3CCOCC3)n2C)n(C)c1=O | 9.23 | 6.55 | 2.94 | 9.52 | 2.91 | -9.23
34 | O=C(Nc1cccc2c1N(C(=O)c1ccco1)CCC2)c1ccco1 | 23.38 | 8.42 | 4.6 | 13.8 | -1.4 | -2.48
35 | CS(=O)(=O)Oc1ccc(Br)c2cccnc12 | 10.68 | 10.16 | 3.51 | 19.67 | 4.07 | -11.45
36 | O=C1CCC(c2ccccc2)(c2ccccc2)CC1 | -6.5 | -6.38 | 1.3 | -0.79 | -1.35 | -9.68
37 | OC1(Cc2ccccc2)CCNCC1 | 8.09 | -10.57 | 6.88 | 12.17 | 7.54 | -0.07
38 | COc1c(NC=O)c2c(c([N+](=O)[O-])c1OC)C(=O)OC2 | 1.34 | 7.55 | 3.05 | 24.74 | 5.38 | 2.82
39 | COC1=CC(C)C2CC3OC(O)CC4C(C)=C(OC)C(=O)C(C2(C)C1=O)C34C (stereo unspecified) | 7.24 | 8.28 | -3.89 | 9.99 | 3.92 | 7.39
40 | Cc1cc2c(cc1C)N(C(=O)CCl)CC(=O)N2 | -15.91 | -11.28 | 5.03 | 7.32 | 2.46 | -7.55
41 | NNC(=O)CNC(=O)Nc1nnc(S)s1 | 1.09 | 15.79 | -4.75 | 16.78 | 2.5 | -8.13
42 | Cc1nc(O)c2c3c(sc2n1)CCCC3 | 1.78 | -6.79 | 6.4 | -0.52 | -0.04 | -11.89
43 | NCC(=O)Nc1ccc(Cl)cc1C(=O)c1ccc[nH]1 | -7.1 | -14.48 | 6.3 | 6.27 | 1.44 | -13.13
44 | Cc1ccc(S(=O)(=O)N(C)C)cc1[N+](=O)[O-] | -7.75 | -5.08 | -0.42 | 1.49 | 0.81 | -3.84
45 | CCOC(=O)C(C)c1c(C(=O)c2ccc(C)nc2)c2ccccc2n1C (stereo unspecified) | 10.11 | 9.14 | -0.3 | 16.34 | 0.68 | -10.08
46 | Oc1ccc(/C=C\c2cnccn2)cc1 | 3.99 | -7.27 | 16.94 | 16.23 | 1.24 | -11.21
47 | CC1=CC2=C(C=O)C(=O)[C@](C)(O)[C@@H](O)C2=CO1 | -0.76 | 11.76 | 8.5 | 9.69 | 4.9 | -12.05
48 | O=C1c2ccccc2C2=C3C(O)=NN=C3CCN12 | 13.67 | 14.87 | 4.79 | 9.82 | 5.2 | -1.84
49 | Nc1ccc(OC(=O)Nc2ccc(O)cc2)cc1 | -11.3 | 1 | -11.72 | 2.2 | -2.4 | 12.42
50 | CN(CC(=O)O)Cc1oc(CO)cc(=O)c1O | 10.58 | -10.6 | 6.09 | 19.22 | 0.31 | -9.52
51 | CC1=C(C#N)C(C)(C)C(C#N)=C(C)N1 | 13.81 | -13.23 | 8.21 | 8.84 | 0.55 | -14.16
